Laboratory results reported in PubChem BioAssay (Tox21).
Records with an inconclusive call do not appear. Activity calls are given as the source filed them. Unless noted, the call rests on the fitted dose curve; in most records, active means well fitted curve in the direction sought with a large enough effect in the repeat runs; inconclusive means weak or mixed curves; inactive means no such curve, though single readings can be large; an effect the other way counts as inactive or inconclusive.

Key:
[1] = qHTS assay to identify small molecule agonists of the peroxisome proliferator-activated receptor delta (PPARd) signaling pathway - cell viability counter screen (AID 743211); further: on the % scale 0 is the no-effect control and ±100 the full control effect; nearly all actives have a fitted effect of over 55% in size
Summary of the method: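 PPARd-bla HEK293H cells (UAS-beta-lactamase reporter) were treated with compounds for 17 h at 37 C. Viability was then read in the same wells by CellTiter-Glo luminescence after 30 min at room temperature.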

[2] = qHTS assay to identify small molecule antagonists of the peroxisome proliferator-activated receptor delta (PPARd) signaling pathway - cell viability counter screen (AID 743213); further: on the % scale 0 is the no-effect control and ±100 the full control effect; nearly all actives have a fitted effect of over 50% in size
Summary of the method: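 In this counter screen, HEK293H cells carrying a UAS-beta-lactamase reporter are co-treated with test compounds and 300 nM L165041 (final) for 17 h at 37 C; cell viability is quantified by CellTiter-Glo luminescence.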

[3] = qHTS assay to identify small molecule agonists of the farnesoid-X-receptor (FXR) signaling pathway - cell viability counter screen (AID 743218); further: on the % scale 0 is the no-effect control and ±100 the full control effect; nearly all actives have a fitted effect of over 45% in size
Summary of the method: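 HEK 293T FXR-bla cells; 5 h pre-incubation, 16 h compound exposure at 37 C; LiveBLAzer substrate 2 h RT, then CellTiter-Glo 30 min RT, luminescence.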

[4] = qHTS assay to identify small molecule antagonists of the farnesoid-X-receptor (FXR) signaling pathway - cell viability counter screen (AID 743221; active means well fitted cell-killing curve with a large enough effect in the repeat runs, not every such curve was filed as active; further: on the % scale 0 is the no-effect control and ±100 the full control effect; nearly all actives have a fitted effect of over 50% in size)
Summary of the method: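 FXR-UAS-bla HEK 293T cells were treated with test compounds plus chenodeoxycholic acid (50 uM final) for 16 h at 37 C. Cell viability in the same wells was then read as CellTiter-Glo luminescence after 30 min at room temperature.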

[5] = target: Vitamin D3 receptor (Homo sapiens) (UniProt P11473); test: qHTS assay to identify small molecule agonists of the vitamin D receptor (VDR) signaling pathway (AID 743222; calls by dose curve; further: on the % scale 0 is the no-effect control and ±100 the full control effect)
Vitamin D3 receptor (Homo sapiens), sequence (P11473 whole entry, looked up): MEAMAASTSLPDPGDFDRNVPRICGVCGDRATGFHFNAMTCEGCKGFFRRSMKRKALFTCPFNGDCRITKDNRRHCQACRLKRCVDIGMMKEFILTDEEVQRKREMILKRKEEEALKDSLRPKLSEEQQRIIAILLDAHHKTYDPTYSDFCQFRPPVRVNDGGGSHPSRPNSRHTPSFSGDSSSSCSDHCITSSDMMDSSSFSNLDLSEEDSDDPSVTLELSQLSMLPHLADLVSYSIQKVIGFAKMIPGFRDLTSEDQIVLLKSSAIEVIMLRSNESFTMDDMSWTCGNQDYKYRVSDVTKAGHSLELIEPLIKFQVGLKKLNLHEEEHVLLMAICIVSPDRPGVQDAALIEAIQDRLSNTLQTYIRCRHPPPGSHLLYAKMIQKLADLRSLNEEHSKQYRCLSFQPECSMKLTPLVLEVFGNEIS
Summary of the method: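 VDR-bla cells, 2,000/well; 4 h preincubation 37C; cpd (DMSO) 16 h; LiveBLAzer B/G substrate 2 h RT; fluorescence intensity read.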

[6] = qHTS assay to identify small molecule agonists of the vitamin D receptor (VDR) signaling pathway - cell viability counter screen (AID 743224); further: series mostly up to about 63 µM; on the % scale 0 is the no-effect control and ±100 the full control effect; nearly all actives have a fitted effect of over 50% in size
Summary of the method: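 Luminescence from CellTiter-Glo, read after 30 min at room temperature, reports viability of VDR-bla cells treated with compounds for 16 h at 37C in the wells used for the beta-lactamase FRET read.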

[7] = qHTS assay to identify small molecule antagonists of the vitamin D receptor (VDR) signaling pathway - cell viability counter screen (AID 743225); further: on the % scale 0 is the no-effect control and ±100 the full control effect; nearly all actives have a fitted effect of over 50% in size
Summary of the method: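 VDR-bla HEK 293T cells, 4 h pre-incubation at 37C, then compound plus 1-alpha,25-dihydroxyvitamin D3 (3 nM final) for 16 h. After the beta-lactamase FRET read, CellTiter-Glo was added to the same wells; luminescence after 30 min at room temperature.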

[8] = qHTS assay to identify small molecule agonists of the NFkB signaling pathway (AID 1159509; active means well fitted curve in the direction sought with a large enough effect in the signal ratio in the repeat runs, not every such curve was filed as active; the % refers to the signal ratio; further: series mostly up to about 61 µM; on the % scale 0 is the no-effect control and ±100 the full control effect)
Summary of the method: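 After overnight attachment, reporter cells received test compounds, DMSO or positive controls and were incubated 5 hr at 37 C. FRET substrate was then added for 1.5 hr at room temperature before dual-emission fluorescence reading.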

[9] = qHTS assay to identify small molecule agonists of the NFkB signaling pathway - cell viability counter screen (AID 1159515; calls by dose curve; further: series mostly up to about 61 µM; on the % scale 0 is the no-effect control and ±100 the full control effect; nearly all actives have a fitted effect of over 55% in size)
Summary of the method: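 Luminescence from CellTiter-Glo (30 min, room temperature) gives viability, measured in the same wells as the beta-lactamase reporter read. Cells were NFkB-bla ME-180, 2,000 per well, treated 5 hr with compounds.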

[10] = qHTS assay to identify small molecule agonists of the endoplasmic reticulum stress response signaling pathway (AID 1159516; active means well fitted activation curve with a large enough effect in the signal ratio in the repeat runs, not every such curve was filed as active; the % refers to the signal ratio; further: on the % scale 0 is the no-effect control and ±100 the full control effect)
Summary of the method: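 Read-out is beta-lactamase cleavage of a FRET substrate (405 nm excitation; 460 and 530 nm emissions) in ESRE-bla HeLa cells after a 5 hr compound exposure at 37 C. Substrate incubation ran 2 hr at room temperature.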

[11] = qHTS assay to identify small molecule agonists of the endoplasmic reticulum stress response signaling pathway - cell viability counter screen (AID 1159517; calls by dose curve)
Summary of the method: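 Counter-screen wells were identical to the reporter wells. Cells were plated at 1,500 per well and dosed for 5 hr, then read for luminescence 30 min after CellTiter-Glo addition.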

[12] = target: Nuclear receptor ROR-gamma (Homo sapiens) (UniProt P51449); test: qHTS assay to identify small molecule antagonists of the retinoid-related orphan receptor gamma (ROR-gamma) signaling pathway (AID 1159521)
Summary of the method: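 Tet-on RORγ CHO cells carrying a ROR response element–luciferase reporter were pretreated with compounds for 2 h, then induced with 1 uM (final) doxycycline hyclate for 16 h at 37 C. Antagonism was read as decreased ONE-Glo luminescence.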

[13] = qHTS assay to identify small molecule agonists of the AP-1 signaling pathway - cell viability counter screen (AID 1159525; calls by dose curve; further: nearly all actives have a fitted effect of over 55% in size)
Summary of the method: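 AP-1-bla ME-180 cells in Opti-MEM with 0.5% dialyzed FBS, compound exposure 5 h at 37 C in 15-point titration. Viability read in the same wells as ATP content by CellTiter-Glo luminescence, normalised to tetra-n-octylammonium bromide and DMSO controls.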

[14] = qHTS assay to identify small molecule agonists of the AP-1 signaling pathway (AID 1159526; calls by dose curve; further: on the % scale 0 is the no-effect control and ±100 the full control effect)
[15] = target: Peroxisome proliferator-activated receptor delta (Homo sapiens) (UniProt Q03181); test: qHTS assay to identify small molecule agonists of the peroxisome proliferator-activated receptor delta (PPARd) signaling pathway (AID 743212; calls by dose curve; further: on the % scale 0 is the no-effect control and ±100 the full control effect)
Peroxisome proliferator-activated receptor delta (Homo sapiens), sequence (Q03181 whole entry, looked up): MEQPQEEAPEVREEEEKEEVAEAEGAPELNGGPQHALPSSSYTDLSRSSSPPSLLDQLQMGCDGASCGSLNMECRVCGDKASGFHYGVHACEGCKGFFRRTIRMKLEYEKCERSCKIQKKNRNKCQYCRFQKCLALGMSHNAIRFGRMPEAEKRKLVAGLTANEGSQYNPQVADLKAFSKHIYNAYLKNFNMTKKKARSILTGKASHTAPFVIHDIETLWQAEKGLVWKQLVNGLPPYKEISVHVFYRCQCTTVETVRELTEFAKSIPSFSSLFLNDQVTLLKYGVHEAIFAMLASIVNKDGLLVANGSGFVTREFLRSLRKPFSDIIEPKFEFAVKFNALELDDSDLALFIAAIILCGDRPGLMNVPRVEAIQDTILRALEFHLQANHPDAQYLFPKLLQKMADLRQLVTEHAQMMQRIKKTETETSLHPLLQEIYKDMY
Summary of the method: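 Quantitative high-throughput agonist screen in a HEK293H beta-lactamase reporter line under UAS control. Compounds in DMSO, at 37 C. Fluorescence read after 2 h with FRET substrate at room temperature.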

[16] = target: Peroxisome proliferator-activated receptor delta (Homo sapiens) (UniProt Q03181); test: qHTS assay to identify small molecule antagonists of the peroxisome proliferator-activated receptor delta (PPARd) signaling pathway (AID 743215; active means well fitted inhibition curve with a large enough effect in the signal ratio in the repeat runs, not every such curve was filed as active; the % refers to the signal ratio)
Summary of the method: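 Read-out is beta-lactamase FRET fluorescence, measured 2 h after substrate addition at room temperature. Beforehand, UAS-bla HEK293H cells carrying the PPARd reporter were exposed to compounds with L165041 at 300 nM final for 17 h at 37 C.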

[17] = target: Bile acid receptor (Homo sapiens) (UniProt Q96RI1); test: qHTS assay to identify small molecule antagonists of the farnesoid-X-receptor (FXR) signaling pathway (AID 743217; active means well fitted inhibition curve with a large enough effect in the signal ratio in the repeat runs, not every such curve was filed as active; the % refers to the signal ratio; further: on the % scale 0 is the no-effect control and ±100 the full control effect)
Bile acid receptor (Homo sapiens), sequence (Q96RI1 whole entry, looked up): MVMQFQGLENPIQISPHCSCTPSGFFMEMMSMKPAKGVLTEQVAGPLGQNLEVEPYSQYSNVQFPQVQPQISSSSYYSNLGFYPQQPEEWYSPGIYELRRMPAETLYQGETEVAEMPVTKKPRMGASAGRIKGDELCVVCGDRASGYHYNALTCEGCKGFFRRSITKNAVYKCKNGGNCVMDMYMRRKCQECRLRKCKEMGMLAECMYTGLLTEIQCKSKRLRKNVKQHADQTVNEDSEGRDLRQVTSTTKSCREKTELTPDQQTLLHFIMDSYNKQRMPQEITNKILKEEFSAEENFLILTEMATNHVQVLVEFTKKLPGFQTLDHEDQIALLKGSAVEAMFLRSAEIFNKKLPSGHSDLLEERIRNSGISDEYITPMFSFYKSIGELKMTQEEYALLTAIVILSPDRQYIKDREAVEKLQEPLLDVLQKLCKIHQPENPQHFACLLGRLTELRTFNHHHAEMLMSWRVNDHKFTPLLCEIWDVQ
Summary of the method: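 HEK 293T FXR-UAS-bla, 5000 cells/well; compound + CDCA 50 uM final; 16 h, 37 °C; B/G FRET substrate 2 h RT; fluorescence.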

[18] = target: Bile acid receptor (Homo sapiens) (UniProt Q96RI1); test: qHTS assay to identify small molecule agonists of the farnesoid-X-receptor (FXR) signaling pathway (AID 743220; active means well fitted activation curve with a large enough effect in the signal ratio in the repeat runs, not every such curve was filed as active; the % refers to the signal ratio; further: on the % scale 0 is the no-effect control and ±100 the full control effect)
Summary of the method: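 Beta-lactamase reporter under UAS control in GeneBLAzer FXR HEK 293T cells (5000/well) measured with LiveBLAzer FRET substrate after 2 h at room temperature. Compound exposure lasted 16 h at 37C.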

[19] = target: Vitamin D3 receptor (Homo sapiens) (UniProt P11473); test: qHTS assay to identify small molecule antagonists of the vitamin D receptor (VDR) signaling pathway (AID 743223; active means well fitted inhibition curve with a large enough effect in the signal ratio in the repeat runs, not every such curve was filed as active; the % refers to the signal ratio; further: on the % scale 0 is the no-effect control and ±100 the full control effect)
Summary of the method: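 VDR-bla cells were plated, incubated 4 h at 37C, then given compound and 1alpha,25-dihydroxyvitamin D3 (3 nM final). After 16 h at 37C, LiveBLAzer B/G FRET substrate was added for 2 h at room temperature and fluorescence read.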

[20] = qHTS assay to identify small molecule antagonists of the retinoid-related orphan receptor gamma (ROR-gamma) signaling pathway - cell viability counter screen (AID 1159520)
Summary of the method: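 Tet-on ROR gamma CHO cells were given compounds for 2 hr, then doxycycline hyclate at 1 uM final, and incubated 16 hr at 37 C. Viability was measured as ATP content by CellTiter-Glo luminescence.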

CC(C)(C)c1n[nH]c(=S)n(N)c1=O
inactive: outcome [1] | outcome [2] | Potency [3] | outcome [4] | outcome [5] | Potency [6] | outcome [7] | outcome [8] | outcome [9] | outcome [10] | Potency [11] | outcome [12] | outcome [13] | outcome [14]

CCCCCCCCOS(=O)(=O)O
inactive: outcome [1] | outcome [15] | outcome [2] | outcome [16] | Potency [17] | Potency [3] | Potency [18] | outcome [4] | Potency [6] | outcome [8] | outcome [9] | outcome [10] | Potency [11] | outcome [12] | outcome [13] | outcome [14]

CN=C(NC#N)Nc1ccc(C2=NNC(=O)CC2C)cc1 (stereo not given)
inactive: outcome [1] | outcome [15] | outcome [2] | outcome [16] | Potency [3] | outcome [4] | outcome [5] | outcome [19] | Potency [6] | outcome [7] | outcome [8] | outcome [9] | outcome [10] | Potency [11] | outcome [12] | outcome [13] | outcome [14]

CCc1ccc(C=O)cc1
inactive: outcome [1] | outcome [15] | outcome [2] | outcome [16] | outcome [4] | outcome [5] | outcome [19] | outcome [7] | outcome [8] | outcome [9] | outcome [10] | outcome [20] | outcome [12] | outcome [13] | outcome [14]

CC(C)CC(=O)O
inactive: outcome [1] | outcome [15] | outcome [2] | outcome [16] | Potency [3] | outcome [4] | outcome [5] | outcome [19] | Potency [6] | outcome [8] | outcome [9] | outcome [10] | Potency [11] | outcome [12] | outcome [13] | outcome [14]

CCCCNc1ccc(C(=O)OCCN(C)C)cc1
inactive: outcome [1] | outcome [15] | outcome [2] | outcome [16] | outcome [4] | outcome [5] | outcome [19] | Potency [6] | outcome [8] | outcome [9] | outcome [10] | outcome [20] | outcome [12] | outcome [13] | outcome [14]

CCCCCCN
inactive: outcome [15] | outcome [2] | outcome [16] | outcome [4] | outcome [5] | outcome [19] | outcome [7] | outcome [8] | outcome [9] | outcome [10] | outcome [20] | outcome [12] | outcome [13] | outcome [14]

c1ccc2c(c1)ccc1c3ccccc3ccc21
inactive: outcome [1] | outcome [15] | outcome [2] | outcome [16] | Potency [17] | Potency [3] | Potency [18] | outcome [4] | outcome [5] | outcome [19] | Potency [6] | outcome [8] | outcome [9] | outcome [20] | outcome [12] | outcome [13] | outcome [14]

FC(F)(F)c1ccccc1-n1ccnc1
inactive: outcome [1] | outcome [2] | outcome [16] | outcome [4] | outcome [5] | outcome [19] | Potency [6] | outcome [7] | outcome [8] | outcome [9] | outcome [10] | outcome [20] | outcome [12] | outcome [13] | outcome [14]

CC1(C)S[C@@H]2[C@H](N=CN3CCCCCC3)C(=O)N2[C@H]1C(=O)O
inactive: outcome [15] | outcome [2] | outcome [16] | Potency [3] | outcome [4] | outcome [5] | outcome [19] | Potency [6] | outcome [7] | outcome [8] | outcome [9] | outcome [10] | outcome [20] | outcome [12] | outcome [13] | outcome [14]

CC1=C(C(=O)O)N2C(=O)[C@@H](NC(=O)[C@H](N)c3ccc(O)cc3)[C@H]2SC1
inactive: outcome [2] | Potency [17] | Potency [18] | outcome [4] | outcome [5] | outcome [19] | Potency [6] | outcome [7] | outcome [8] | outcome [9] | outcome [10] | outcome [20] | outcome [12] | outcome [13] | outcome [14]

Cc1ccc(S(=O)(=O)O)c(C)c1
inactive: outcome [15] | outcome [2] | outcome [16] | Potency [3] | outcome [4] | outcome [5] | outcome [19] | Potency [6] | outcome [7] | outcome [8] | outcome [9] | outcome [20] | outcome [12] | outcome [13] | outcome [14]

Cc1nc2n(c(=O)c1CCN1CCC(c3noc4cc(F)ccc34)CC1)CCC[C@H]2O
inactive: outcome [1] | outcome [15] | outcome [2] | outcome [16] | Potency [17] | Potency [3] | Potency [18] | outcome [4] | outcome [5] | outcome [19] | Potency [6] | outcome [7] | outcome [8] | outcome [9] | Potency [11] | activity, negative = cytotoxicity [20] 0.561% [at 19 µM] | activity change, negative = inhibition [12] 29.3% [at 19 µM] | viability change, negative = cytotoxic [13] 2.97% [at 15.8 µM] | activation [14] 6.23% [at 15.8 µM]

NCCS
inactive: outcome [15] | outcome [2] | outcome [16] | Potency [17] | outcome [4] | outcome [5] | outcome [19] | Potency [6] | outcome [7] | outcome [8] | outcome [9] | Potency [11] | outcome [20] | outcome [12] | outcome [13] | outcome [14]
